# Rows were chosen to be rich in hits. Some 10% of all compounds tested hit in one or more screens of this group.
# BAZ2B block: inhibitors of human BAZ2B bromodomain; Q9UIF8; AlphaScreen BAZ2B-H3K14Ac peptide displacement; Potency, µM (titrated, usually from 114 µM), without a hit: top-dose activity change, negative = inhibition, hits mostly inhibitors; actives 4.4% (n = 360,000); AID 504333; also: % is scaled to controls: 0 for no effect and ±100 for the full control effect; nearly all actives have a fitted effect of over 60% in size
#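 AlphaScreen displacement of biotin-H3(5-23)K14Ac peptide (50 nM final) from BAZ2B (50 nM final) in PBS pH 7.4, 0.01% Tween-20; complex preformed 30 min RT, then compounds (top 110 uM) 30 min RT, beads 20 min dark.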
# JMJD2A Tudor inh: blocks the human JMJD2A Tudor domain; O75164; AlphaScreen JMJD2A-Tudor / H3K4me3 peptide binding; Potency, µM (titrated, usually from 114 µM), for inactives: at the highest dose activity change, negative = inhibition, most hits filed as inhibitors; actives 4.4% (n = 390,000); AID 504339; also: % is scaled to controls: 0 for no effect and ±100 for the full control effect; nearly all actives have a fitted effect of over 50% in size
# Target sequence (O75164 whole entry, looked up, the tested form may be a part): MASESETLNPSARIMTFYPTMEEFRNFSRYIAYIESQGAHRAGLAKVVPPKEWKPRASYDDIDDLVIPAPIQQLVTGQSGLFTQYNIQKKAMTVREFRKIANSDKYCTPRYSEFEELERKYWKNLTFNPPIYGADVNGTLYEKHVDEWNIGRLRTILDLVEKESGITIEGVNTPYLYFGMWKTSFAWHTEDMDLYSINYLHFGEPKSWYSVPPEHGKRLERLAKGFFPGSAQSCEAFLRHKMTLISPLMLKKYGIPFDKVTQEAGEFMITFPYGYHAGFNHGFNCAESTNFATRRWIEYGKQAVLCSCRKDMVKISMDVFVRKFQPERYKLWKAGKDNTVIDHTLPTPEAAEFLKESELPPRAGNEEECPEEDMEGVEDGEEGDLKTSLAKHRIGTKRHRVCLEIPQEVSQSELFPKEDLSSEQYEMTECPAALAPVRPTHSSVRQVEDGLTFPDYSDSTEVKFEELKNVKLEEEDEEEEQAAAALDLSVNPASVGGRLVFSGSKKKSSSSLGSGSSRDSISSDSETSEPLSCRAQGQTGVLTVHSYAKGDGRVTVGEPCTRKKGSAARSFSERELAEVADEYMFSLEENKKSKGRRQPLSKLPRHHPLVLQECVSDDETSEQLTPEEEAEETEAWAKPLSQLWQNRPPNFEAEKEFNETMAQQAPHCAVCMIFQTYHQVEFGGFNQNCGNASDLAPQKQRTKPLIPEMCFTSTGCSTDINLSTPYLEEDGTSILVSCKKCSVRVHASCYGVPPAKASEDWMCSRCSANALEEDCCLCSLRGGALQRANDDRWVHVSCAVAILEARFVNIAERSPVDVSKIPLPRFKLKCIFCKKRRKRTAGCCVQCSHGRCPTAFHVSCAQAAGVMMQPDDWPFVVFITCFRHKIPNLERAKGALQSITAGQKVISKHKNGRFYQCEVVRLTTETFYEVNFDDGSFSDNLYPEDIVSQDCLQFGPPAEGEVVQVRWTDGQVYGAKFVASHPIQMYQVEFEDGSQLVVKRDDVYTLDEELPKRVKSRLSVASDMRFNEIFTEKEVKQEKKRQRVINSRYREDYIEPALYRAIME
# HP1b chromo inh: blocks HP1-beta chromodomain binding to methylated histone tails | actives 0.56% (n = 390,000) | AlphaScreen HP1-beta / biotin-H3K9me3 peptide binding | Potency, µM (highest dose often 114 µM), without a hit: top-dose activity change, negative = inhibition, hits mostly inhibitors | P83916; also: nearly all actives have a fitted effect of over 70% in size
#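 Compound inhibition of the preformed complex between 50 nM HP1-beta and 50 nM biotinylated H3K9me3 peptide was read by AlphaScreen. Buffer was PBS pH 7.4 with 0.01% Tween-20. Incubations ran 30 min at room temperature, with 10 ug/mL donor/acceptor beads.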
# G9a block: G9a (human) methyltransferase inhibition; G9a H3K9 monomethylation, AlphaScreen, 2 h; AID 504332; actives 8.8% (n = 350,000); Q96KQ7; Potency, µM (top dose mostly 102 µM), for the others: at the top dose activity, negative = inhibition, usual class: inhibitors; also: % is scaled to controls: 0 for no effect and ±100 for the full control effect; nearly all actives have a fitted effect of over 75% in size
#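 AlphaScreen read-out: biotin-H3K9 peptide (500 nM) methylation by 20 nM enzyme with 20 uM SAM, 2 h at room temperature after 15 min compound preincubation; anti-monomethyl H3K9 antibody plus donor/acceptor beads, 10 min dark.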
# GLS inhibitor: blocks human kidney-isoform glutaminase activity | actives 0.21% (n = 410,000) | GLS enzymatic activity, qHTS titration | AID 624170 | O94925 | Potency, µM (titrated, usually from 45.5 µM), for the others: at the highest dose activity change, negative = inhibition, actives largely listed as inhibitors; also: % is scaled to controls: 0 for no effect and ±100 for the full control effect
#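 hKGA in 45 mM KH2PO4 (pH 8.2), 0.02% Tween-20 with compound, then 1mM L-Glutamine (stock as added) plus glutamate oxidase/HRP/Amplex red coupling mix. Fluorescence read initially and after 30 min at RT; signal change reflects glutamate formation.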
# * = called active by the depositor; ? = inconclusive; / = not tested or not shown; ! = not confirmed by another sample; [ ] = another dose, or the depositor's remark. Calls follow the shape of the dose curve; as a rule, active = well fitted curve in the direction sought with a large enough effect; inconclusive = small, poorly fitted or top-dose-only effect, or another doubt; inactive = no such curve, though single readings can be large; an effect the other way counts as inactive or inconclusive. Potency is read from the fitted curve at half-maximal effect.
SMILES,BAZ2B block,JMJD2A Tudor inh,HP1b chromo inh,G9a block,GLS inhibitor
O=C(OC1C[C@@H]2CC3C[C@H](C1)N2CC3=O)c1c[nH]c2ccccc12 (stereo partly drawn),/,/,/,-49.4%[2.33 µM],14.2%
CCC(=O)Nc1cc(C)c(NC(=O)c2ccco2)cn1,-23.7%,0.6%,34.4%,0.0%[59 µM],17.4%
N#C/C(=C(/O)CCl)c1nnc2n1CCCCC2,79.4µM*,20µM*,-0.2%,-39.7%,7.8%
CC(OC(=O)/C=C/c1ccc(Br)cc1)C(=O)N1CCOCC1 (stereo not drawn),-1.8%,-3.6%,15.4%,-25.2%,6.5%
O=C(CN1CCOCC1)Nc1ccc(Cl)c(Cl)c1,-35.0%,28.2µM*,?,8.91µM*,-6.4%
COc1cccc(N2CC(C(=O)Nc3nnc(SCC(=O)c4ccccc4)s3)CC2=O)c1 (stereo not drawn),5.8%,-13.1%,12.7%,-21.9%,14.3%
CC(C)(C)c1ccc(OCC(O)CN2CCN(c3ccccn3)CC2)cc1 (stereo not drawn),?,8.2%,40.3%,50.1µM*,-11.1%
O=C(C1CCN(CCCc2ccccc2)CC1)N(CCc1ccccc1)Cc1ccccc1,?,1.12µM*,?,14.1µM*,16.7%
Cc1ccc(OCC(=O)NNC(=S)NC(=O)C2CC2)c(C)c1,-22.5%,/,/,10µM*,/
NC(=O)c1ccc[n+]([C@@H]2OC(COP(=O)([O-])OP(=O)(O)OCC3OC(n4cnc5c(N)ncnc54)C(O)C3O)C(O)C2O)c1 (stereo partly drawn),/,/,/,-40.1%[2.33 µM],/
O=C(CSC1=N/C(=C/c2ccco2)C(=O)N1c1ccc(OC(F)F)cc1)NC1CCS(=O)(=O)C1 (stereo not drawn),50.1µM*,?,-13.4%,44.7µM*,5.9%
S=C(NCc1ccncc1)Nc1ccc(Br)cc1Cl,-8.1%,-14.1%,48.5%,?,12.9%
Cc1cc(=O)[nH]c(SCC(=O)NC(c2ccccc2)c2ccccc2)n1,/,-3.2%,19.3%,-4.2%,-15.9%
Cc1oc2ncnc(N3CCCCC3)c2c1C(=O)NCC1CCN(Cc2ccccc2F)CC1,-0.4%[57.1 µM],-12.0%,2.2%,-15.9%[59 µM],0.6%
Clc1ccc(-c2nnc(-c3ccco3)nc2N2CCCCC2)cc1,50.1µM*,44.7µM*,-18.2%,10µM*,-6.4%
CN(C)CCCNc1cc(N2CCN(C3CCCCC3)CC2)c2noc3c2c1C(=O)c1ccccc1-3,20µM*,35.5µM*,?,?,11.2%
CC1CC(C)CN(CC(=O)N2CCOCC2)C1 (stereo not drawn),50.1µM*,25.1µM*,-19.6%,8.91µM*,5.1%
Cc1ccc(NC(=O)CSc2ccc3nnc(-c4ccccn4)n3n2)cc1,4.4%,-27.0%,48.4%,44.6%,-9.3%
Cc1cc(C(F)(F)F)c2c(n1)sc1c(O)cc(=O)[nH]c12,?,-14.7%,8.1%,?,3.6%
COc1cc(/C=C(\C#N)c2nc(-c3cc4ccccc4oc3=O)cs2)ccc1O,-32.9%,-27.1%,-7.0%,?,2.5%
CC(=NNC(=S)N1CCCCCC1)c1cccc2cccnc12,/,20µM*,50.1µM*,/,58.6%
CCSc1nc2ccccc2n1C(=O)/C=C\c1ccc(OC)c(OC)c1,-0.9%,-16.4%,3.7%,39.9%[12.7 µM],-0.4%
O=C(Cn1cc(SCc2cccc(Cl)c2)c2ccccc21)N1CCOCC1,-22.1%,-11.4%,30.7%,31.6µM*!,0.8%
C#CCOCCOCCOCCNc1nc(N2CCN(C(=O)[C@H](CCCCN)n3cc(CCCC)nn3)CC2)nc(N2CCN(C(=O)[C@H](Cc3ccc(O)cc3)n3cc(CCO)nn3)CC2)n1,?,79.4µM*,-18.6%,39.8µM*,12.2%
COC(=O)Cc1[nH]n(-c2nc3ccccc3s2)c(=O)c1C(C)=Nc1ccc(C)cc1,39.8µM*,35.5µM*,25.7%,14.1µM*,8.0%
SMILES,BAZ2B block,JMJD2A Tudor inh,HP1b chromo inh,G9a block,GLS inhibitor
CN(CC(=O)N1CCCCC1)S(=O)(=O)c1cccc2cccnc12,-5.8%,0.7%,50.4%,?,-9.6%
Cc1ccc(-c2cc(C(=O)NC3=NCCS3)c3cc(Br)ccc3n2)o1,14.2%,/,/,?,/
COC(=O)c1sccc1S(=O)(=O)Nc1ccc(S(N)(=O)=O)cc1,-3.5%,-8.7%,-14.7%,/,-4.3%
COc1cc(/C=C2\SC(=S)N(CC(=O)O)C2=O)ccc1OC(=O)c1ccco1,-27.9%,-16.6%,-6.8%,?,13.5%
CC[C@]1(c2ccccc2)NC(=O)N(C)C1=O,/,/,/,22.7%[21.5 µM],/
O=C(c1ccc(Cn2cc([N+](=O)[O-])cn2)o1)N1CCCCCC1,8.4%,-16.2%,26.0%,42.8%,-2.8%
COc1ccc2nc(SC(C)C(=O)NCC(=O)Nc3ccc(F)c(F)c3F)[nH]c2c1 (stereo not drawn),9.4%,-13.1%,9.1%,50.1µM*,0.8%
COc1cccc(CCN2CCC(CNS(=O)(=O)c3cc(-c4cc(C)no4)ccc3C)CC2)c1,?,-34.9%,-9.2%[57 µM],70.8µM*,-1.5%
COC(=O)C1CCN(C(=O)COC(=O)c2ccc3[nH]c4c(c3c2)CCCC4)CC1,?,?,?,50.1µM*,8.3%
O=C(COc1cccc(C(F)(F)F)c1)N1CCN(c2ccc(O)cc2)CC1,/,56.2µM*,79.4µM*,7.94µM*,?
OCCN1CCN(CC/C=C2/c3ccccc3Sc3ccc(Cl)cc32)CC1,?,?,-12.3%,15.8µM*,8.6%
O=C1S/C(=C\C=C\c2ccco2)C(=O)N1c1ccc(O)cc1,44.7µM*,?,?,39.8µM*,?
O=C(CSc1nc2ccccc2c(=O)[nH]1)c1ccc(O)cc1O,1.8%,-8.3%,15.1%,?,15.8%
C=C[C@@]1(C)C[C@H](OC(=O)CSC(C)(C)CNC(=O)[C@@H](N)C(C)C)[C@@]2(C)C(C)CC[C@@]3(CCC(=O)[C@@H]32)[C@H](C)[C@H]1O (stereo partly drawn),/,/,/,0.2%[12.7 µM],3.7%
CCOC(=O)[C@H](CCc1ccccc1)N[C@@H](C)C(=O)N(CC(=O)O)C1Cc2ccccc2C1,/,/,/,/,4.4%
CCCOc1ccc(N)cc1N,28.2µM*,56.2µM*,?,5.01µM*,36.6%
CC(C)(C)NC(=O)C(c1ccncc1)N(Cc1ccco1)C(=O)c1ccc(-c2ccccc2)[nH]1 (stereo not drawn),?,50.1µM*,?,22.4µM*,68.7%
